The source of these data is PubChem BioAssay (EPA / NIEHS).

“And” between values parts separate entries of the source, which are not always exact repeats. Equal entries are not always repeated. Inconclusive results are not listed. More than one record can exist for a structure, and the calls need not agree. The source made the active and inactive calls. How the source made its calls, unless noted: active means hit-call score of the fitted dose curve at least 0.9, where 1 is the maximum; inactive means score below 0.9.

The target of assay [1] is Nucleoli Translocation, AR (gene 367) (UniProt P10275). The assay can be described thus: UPITT_HCI_U2OS_AR_TIF2_Nucleoli_Antagonist: University of Pittsburgh U2OS Androgen Receptor-Transcriptional Intermediary Factor 2 (AR-TIF2) Antagonism High Content Imaging Assay for Nucleoli Translocation (AID 2283997; active means hit-call score of the fitted dose curve at least 0.9, where 1 is the maximum). A digest of the protocol:
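Compounds are added at 20 uM final concentration in 0.2% DMSO to U2OS cells carrying AR-RFP and TIF2-GFP fusions. Nucleolar AR-RFP fluorescence is then quantified by automated imaging. Antagonism is fitted positively against DHT baseline.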

Assay [2] has the same target. Put plainly: UPITT_HCI_U2OS_AR_TIF2_Nucleoli_Agonist: University of Pittsburgh U2OS Androgen Receptor-Transcriptional Intermediary Factor 2 (AR-TIF2) Agonism High Content Imaging Assay for Nucleoli Translocation (AID 2283998; active means hit-call score of the fitted dose curve at least 0.9, where 1 is the maximum). A digest of the protocol:
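U2OS cells expressing RFP-tagged human AR and GFP-tagged TIF2; red fluorescence in nucleoli quantified by high-content imaging. Primary screen at 20 uM final (0.2% DMSO); concentration-response 0.195–50 uM (0.5% DMSO), fitted upward versus DMSO.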

Assay [3] concerns the target Ratio of Nucleoli Translocation and Cytoplasm, AR (gene 367) (UniProt P10275). The assay can be described thus: UPITT_HCI_U2OS_AR_TIF2_Nucleoli_Cytoplasm_Ratio_Antagonist: University of Pittsburgh U2OS Androgen Receptor-Transcriptional Intermediary Factor 2 (AR-TIF2) Antagonism High Content Imaging Assay for Ratio of Nucleoli Translocation and Cytoplasm (AID 2283999; active means hit-call score of the fitted dose curve at least 0.9, where 1 is the maximum;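 further: antagonists lower the DHT-driven ratio of nucleolar to cytoplasmic red signal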). A digest of the protocol:
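This antagonist-mode endpoint tracks AR-RFP localisation, the nucleolus-to-cytoplasm intensity ratio, in TIF2-GFP-coexpressing U2OS cells. DMSO stays at or below 0.5%; testing spans 20 uM single-dose and 0.195–50 uM series, with DHT setting the activity baseline.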

The target is the same in assay [4]. The assay can be described thus: UPITT_HCI_U2OS_AR_TIF2_Nucleoli_Cytoplasm_Ratio_Agonist: University of Pittsburgh U2OS Androgen Receptor-Transcriptional Intermediary Factor 2 (AR-TIF2) Agonism High Content Imaging Assay for Ratio of Nucleoli Translocation and Cytoplasm (AID 2284000; active means hit-call score of the fitted dose curve at least 0.9, where 1 is the maximum;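 further: hits raise the red nucleolar to cytoplasm ratio above vehicle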). An outline of the steps: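 Human osteosarcoma U2OS line, AR-RFP plus TIF2-GFP; compounds 0.195–50 uM final, 0.5% DMSO. Readout: nucleolar/cytoplasmic RFP ratio by HCI, positive direction vs DMSO baseline.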

The nature of assay [5]: CCTE_Simmons_MITO_basal_resp_rate: CCTE's HepG2 Seahorse XF Respirometric Screening Assay at Basal Respiratory State, Simmons Lab (AID 2284001). The following applies: actives raise or lower the signal. An outline of the steps:
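Basal-phase OCR of HepG2 cells on a Seahorse XF96, analysed by bidirectional fit relative to DMSO vehicle; chemicals at 7 concentrations, 125 nM–100 uM final; three biological replicates; fenpyroximate and 2,4-dinitrophenol positive controls.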

A short description of assay [6]: CCTE_Simmons_MITO_max_resp_rate: CCTE's HepG2 Seahorse XF Respirometric Screening Assay at Maximal Respiratory State [uncoupled], Simmons Lab (AID 2284002). The following applies: actives raise or lower the signal. A digest of the protocol:
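HepG2 oxygen consumption measured on Seahorse XF after FCCP uncoupling, following test compound injection; 7 concentrations from 125 nM to 100 uM final. Readings every 6 min over 72 min, three biological replicates; bidirectional fit versus DMSO.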

Assay [7] is described as follows: CCTE_Simmons_MITO_inhib_resp_rate: CCTE's HepG2 Seahorse XF Respirometric Screening Assay at Inhibited Respiratory State [full ETC block], Simmons Lab (AID 2284006). As to conditions: actives raise or lower the signal. A digest of the protocol:
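Test chemicals at seven final concentrations (125 nM–100 uM) in three biological replicates, with DMSO as vehicle. HepG2 oxygen consumption was then tracked on a Seahorse XF96 for 72 min through FCCP and rotenone/antimycin A phases, with the inhibited-phase rate as the endpoint.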

Assay [8] is described as follows: CCTE_Simmons_MITO_viability: CellTiter-Glo Viability Assessment for CCTE's HepG2 Seahorse XF Respirometric Screening Assay [post-hoc], Simmons Lab (AID 2284007; active means hit-call score of the fitted dose curve at least 0.9, where 1 is the maximum). A digest of the protocol: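 Post-hoc viability check on the HepG2 respirometry plates: luciferase-based ATP signal measured once, after 90 min compound exposure spanning 125 nM–100 uM final. Activity was referenced to DMSO as baseline.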

A short description of assay [9]: CCTE_Harrill_HTTr_Viability_MCF7: CCTE's 6-hour Cell Viability Assessment for the High-Throughput Transcriptomics (HTTr) Platform, in MCF-7 cells cultured in DMEM + 10% fetal bovine serum, Harrill Lab (AID 2284010). An outline of the steps: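 Eight-point concentration series, six-hour exposure. Propidium iodide exclusion imaged to assess membrane integrity as a cytotoxicity readout; bidirectional fitting was done with DMSO as negative control and activity baseline.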

Assay [10] can be described thus: CCTE_Harrill_HTTr_Apoptosis_MCF7: CCTE's 6-hour Apoptosis Assessment for the High-Throughput Transcriptomics (HTTr) Platform, in MCF-7 cells cultured in DMEM + 10% fetal bovine serum, Harrill Lab (AID 2284011). An outline of the steps: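 MCF-7 cells in DMEM + 10% FBS exposed 6 h to chemicals over an eight-point dilution series. Caspase-3/7 activation imaged by high-content CellEvent Green staining; fitted bidirectionally versus DMSO.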

Assay [11] in a line: CCTE_Shafer_MEA_acute_spike_number: CCTE's Neural Acute Assay for Total Number of Spikes, Shafer Lab (AID 2284008).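 On AC50: curve fitted for decrease in spike count so AC50 reflects inhibitors.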 An outline of the steps: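 Rat primary cortical neurons on 48-well MEA plates, DIV 13 or 15, at 37 C. 40 min baseline then 40 min with compound (0.03-40 uM); spikes detected at 8x rms noise, expressed as percent change from baseline.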
Assay [12] is described as follows: CCTE_Shafer_MEA_acute_firing_rate_mean: CCTE's Neural Acute Assay for Mean Firing Rate, Shafer Lab (AID 2284009).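 Further: analyzed for loss of signal so actives lower firing rate relative to DMSO.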 An outline of the steps: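 Rat cortical neuron cultures matured to DIV 13 or 15, equilibrated 20 min at 37 C, then recorded 40 min for baseline. Compound (0.03-40 uM) added and a further 40 min recorded; percent change in mean firing rate calculated per well.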

Assay [13] in a line: CCTE_Shafer_MEA_acute_burst_number: CCTE's Neural Acute Assay for Single-Electrode Bursts, Shafer Lab (AID 2284013). An outline of the steps: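 Percent change in single-electrode burst number per well, from 40-min recordings taken before and after adding compound (0.03-40 uM) to primary rat cortical neurons on MEA plates at DIV 13 or 15, 37 C.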
Assay [14] in a line: CCTE_Shafer_MEA_acute_per_burst_spike_number_mean: CCTE's Neural Acute Assay for Average Number of Spikes Per Burst, Shafer Lab (AID 2284015).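 Further: hits are decreases in mean spikes per burst versus baseline.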 A digest of the protocol:
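Percent change in mean spikes per single-electrode burst is compared between a 40 min baseline and a 40 min recording with compound (0.03-40 uM). Cultures were rat cortical neurons on MEA plates at DIV 13 or 15, recorded at 37 C, with DMSO as the negative control.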

Assay [15] in a line: CCTE_Shafer_MEA_acute_interburst_interval_mean: CCTE's Neural Acute Assay for Mean Interburst Interval, Shafer Lab (AID 2284016).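 Further: percent change of mean interburst interval versus each well's own pre-dose baseline; curves fitted for decrease in interburst interval relative to DMSO.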 A digest of the protocol:
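Percent change in mean single-electrode interburst interval was calculated per well from 40 min recordings before and after compound (0.03-40 uM). Recordings were made at 37 C on rat cortical cultures at DIV 13 or 15, with spikes detected at 8x rms threshold.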

A short description of assay [16]: CCTE_Shafer_MEA_acute_burst_percentage_mean: CCTE's Neural Acute Assay for Percentage of Spikes in a Burst, Shafer Lab (AID 2284017).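 On AC50: curve fitted for loss of signal so potency reflects decreased burst percentage.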 A digest of the protocol:
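Well-level mean burst percentage from a 40-min recording after compound (0.03-40 uM) expressed as percent change from a 40-min baseline at 37C. Cultures: primary rat cortical neurons on MEA, dosed on DIV 13 or 15; fitted downward relative to DMSO.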

A short description of assay [17]: CCTE_Shafer_MEA_acute_burst_percentage_std: CCTE's Neural Acute Assay for Standard Deviation of Burst Percentage, Shafer Lab (AID 2284018).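 Further: fitted in the negative direction so actives lower burst percentage SD.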 A digest of the protocol:
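Rat primary cortical neurons on 48-well MEAs, DIV 13 or 15, 37 C. 40-min baseline then 40-min recording with compound (0.03-40 uM); well-level SD of per-electrode burst spike percentage, expressed as percent change from baseline.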

The nature of assay [18]: CCTE_Shafer_MEA_acute_per_network_burst_spike_number_mean: CCTE's Neural Acute Assay for Average Number of Spikes in a Network Burst, Shafer Lab (AID 2284019).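 On AC50: curve fitted for loss of signal so actives reduce spikes per network burst.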 An outline of the steps:
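Rat cortical cultures, DIV 13/15; spike threshold 8x rms noise, 300-5000 Hz band-pass, 12.5 kHz sampling; wells need >/= 10 active electrodes. Compound 0.03-40 uM, 40 min, 37 C; % change vs own baseline, DMSO negative control.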

A short description of assay [19]: CCTE_Shafer_MEA_acute_per_network_burst_spike_number_std: CCTE's Neural Acute Assay for Standard Deviation of Number of Spikes in a Network Burst, Shafer Lab (AID 2284020).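 Further: fitted for decrease in spike-number SD versus DMSO so actives lower it.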 A digest of the protocol:
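Rat cortical cultures, DIV 13/15, 37 C; 20-min stabilisation, 40-min baseline, compound 0.03-40 uM, 40-min re-record. Spikes detected at 8x rms noise (300-5000 Hz band-pass). Readout: % change from baseline in per-burst spike-number SD.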

Assay [20] in a line: CCTE_Harrill_HTTr_CellCount_MCF7: CCTE's Cell Proliferation Assessment for the High-Throughput Transcriptomics (HTTr) Platform, Harrill Lab (AID 2284012; active means hit-call score of the fitted dose curve at least 0.9, where 1 is the maximum;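 further: count of Hoechst-stained nuclei per well by high-content imaging in MCF-7 cells; cells exposed to compound for six hours; intended direction is loss of nuclei count meaning fewer cells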). An outline of the steps:
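For this full-screen endpoint, MCF-7 cultures received eight compound dilutions for six hours. Well nuclei counts from Hoechst imaging were analyzed relative to DMSO.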

Sequence of Ratio of Nucleoli Translocation and Cytoplasm, AR (gene 367) (P10275 whole entry, looked up): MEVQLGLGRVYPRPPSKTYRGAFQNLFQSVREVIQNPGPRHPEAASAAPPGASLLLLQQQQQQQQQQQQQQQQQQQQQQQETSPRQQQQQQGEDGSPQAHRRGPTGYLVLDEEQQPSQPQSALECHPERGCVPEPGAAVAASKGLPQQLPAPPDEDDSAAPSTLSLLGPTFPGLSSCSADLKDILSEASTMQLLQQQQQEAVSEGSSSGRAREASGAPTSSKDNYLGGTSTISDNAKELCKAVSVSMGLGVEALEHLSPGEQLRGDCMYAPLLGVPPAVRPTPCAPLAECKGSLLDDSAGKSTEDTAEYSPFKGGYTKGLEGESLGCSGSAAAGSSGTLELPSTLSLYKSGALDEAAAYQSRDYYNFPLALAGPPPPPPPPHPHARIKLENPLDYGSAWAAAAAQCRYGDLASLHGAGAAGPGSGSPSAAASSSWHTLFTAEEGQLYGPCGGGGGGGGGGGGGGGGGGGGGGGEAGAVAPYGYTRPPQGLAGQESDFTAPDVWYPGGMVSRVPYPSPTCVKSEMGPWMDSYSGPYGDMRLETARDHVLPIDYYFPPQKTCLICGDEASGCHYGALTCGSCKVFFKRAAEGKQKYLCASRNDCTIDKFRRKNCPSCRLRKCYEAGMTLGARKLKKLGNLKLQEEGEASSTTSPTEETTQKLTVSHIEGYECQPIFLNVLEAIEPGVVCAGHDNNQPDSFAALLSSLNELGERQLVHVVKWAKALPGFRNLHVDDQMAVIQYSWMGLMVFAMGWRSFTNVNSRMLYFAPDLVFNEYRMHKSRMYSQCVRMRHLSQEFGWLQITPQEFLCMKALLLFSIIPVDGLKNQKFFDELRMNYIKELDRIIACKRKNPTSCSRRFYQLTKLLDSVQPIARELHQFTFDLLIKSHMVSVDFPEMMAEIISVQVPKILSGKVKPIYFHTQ
Sequence of Nucleoli Translocation, AR (gene 367) (P10275 whole entry, looked up, the tested form may be a part): as the sequence (P10275 whole entry, looked up) above

For `C#CCN1C(=O)COc2cc(F)c(N3C(=O)C4=C(CCCC4)C3=O)cc21`, the compound was called inactive in assay [1], in assay [2], in assay [3], in assay [4], in [7] and in assay [8]. The outcome in assay [9] and in assay [10] was inactive. For the same compound, the AC50 is 64.9 µM (active) in [5] and 53.1 µM (active) in assay [6].

For the compound `CCCN(CCC)c1c([N+](=O)[O-])cc(C(F)(F)F)cc1[N+](=O)[O-]`, the result in assay [1], in assay [3], in assay [4], in assay [12], in [9] and in assay [10] was inactive. Also, the compound was classed as inactive in [13], in assay [14], in assay [18] and in assay [19]. Further, the AC50 in assay [11] was 8.55 µM (active); in [15] it was 4.23 µM (active); in assay [16] it was 5.5 µM (active); in assay [17], 20 µM (active).

In the case of `Oc1cc(Cl)ccc1Oc1ccc(Cl)cc1Cl`, the AC50 is 21 µM (active) in [5]; 19.3 µM (active) in assay [6]; 1.89 µM (active) in assay [11]; 1.89 µM (active) in assay [12]; 1.29 µM (active) in assay [13]; 1.2 µM (active) in assay [15]. For the same compound, the AC50 in assay [16] is 12.7 µM (active). Further, the call in [5], in assay [7], in [8], in assay [9], in assay [10] and in assay [20] was inactive. The compound was classed as inactive in assay [14], in assay [17], in [18] and in assay [19].

On to `CC(C)(C)C(O)/C(=C\c1ccc(Cl)cc1Cl)n1cncn1` (stereo not given), for which the concentration at half-maximal activity (AC50) in assay [5] is 15.8 µM (active); in assay [6], 21.1 µM (active). Also, the result in assay [7], in assay [8], in [9], in [10] and in assay [20] was inactive.

With `CCC(C)(NC(=O)c1cc(Cl)c(C)c(Cl)c1)C(=O)CCl` (stereo not given), the compound was called inactive in assay [5], in [6], in [7], in assay [9], in assay [10] and in assay [20].

For the compound `C[C@H]1[C@H](c2ccc(Cl)cc2)SC(=O)N1C(=O)NC1CCCCC1`, the AC50 in [1] was 27.4 µM (active); in assay [11], 13 µM (active); in assay [12] it was 13.1 µM (active); in assay [13] it was 10.3 µM (active); in assay [14], 17.2 µM (active); in assay [15] it was 28.7 µM (active). Also, the AC50 was 19.8 µM (active) in [16], 28.4 µM (active) in [17], 9.24 µM (active) in [18] and 20 µM (active) in assay [19]. The result in [2], in assay [3], in assay [4], in assay [9] and in assay [10] was inactive.

`CCOC1Oc2ccc(OS(C)(=O)=O)cc2C1(C)C` (stereo not given): the compound was classed as inactive in assay [1], in [4], in assay [8], in [9] and in assay [10]. The results for the AC50 in [5], in assay [6] and in assay [7] were 33.5 µM (active), 35.3 µM (active) and 33.9 µM (active), respectively.

Consider `O=S1OCC2C(CO1)C1(Cl)C(Cl)=C(Cl)C2(Cl)C1(Cl)Cl` (stereo not given), for which the AC50 in [1] is 30.6 µM (active); in [14], 223 nM (active) and 58.3 nM (active); in assay [16] it was 25.5 µM (active); in assay [17], 0.102 µM (active); in assay [18], 230 nM (active) and 56 nM (active); in [19], 0.348 µM (active). The call in [2], in [3], in assay [11], in assay [12], in assay [9] and in assay [10] was inactive. In addition, the outcome in assay [20], in assay [13], in assay [15], in assay [16], in assay [17] and in assay [19] was inactive.

For the compound `CCC(C)Nc1c([N+](=O)[O-])cc(C(C)(C)C)cc1[N+](=O)[O-]` (stereo not given), the result in assay [5], in [6], in [7], in assay [8], in assay [11] and in assay [12] was inactive. Besides, the outcome in assay [9], in assay [10], in [13], in assay [14], in assay [15] and in assay [16] was inactive. For the same compound, the outcome in assay [18] and in assay [19] was inactive. In addition, the concentration at half-maximal activity (AC50) in assay [17] is 0.935 µM (active).
